# Measurements published in ChEMBL document CHEMBL3988442, “University of Dundee, Small-Polar-MMV Screening Library” (2021).
# For some assays here: Results with a measured potency or affinity are listed apart.
# Legend:
# Design in all cases: scale not given: direction of the effect not stated beside the values
# [1] = biological target: Protein translocase subunit SecA (Escherichia coli (strain K12)) (UniProt P10408); assay: Assay to Identify E. coli SecA ATPase Inhibitors; format: functional; conditions: 30 µM
# [2] = biological target: T1, Ubiquitin-activating enzyme e1, putative (Leishmania donovani (strain BPK282A1)) (UniProt E9BSI1); assay: Leishmania donovani Ubiquitin Activating Enzyme (LdE1); format: functional; conditions: 30 µM
# T1 sequence (whole entry): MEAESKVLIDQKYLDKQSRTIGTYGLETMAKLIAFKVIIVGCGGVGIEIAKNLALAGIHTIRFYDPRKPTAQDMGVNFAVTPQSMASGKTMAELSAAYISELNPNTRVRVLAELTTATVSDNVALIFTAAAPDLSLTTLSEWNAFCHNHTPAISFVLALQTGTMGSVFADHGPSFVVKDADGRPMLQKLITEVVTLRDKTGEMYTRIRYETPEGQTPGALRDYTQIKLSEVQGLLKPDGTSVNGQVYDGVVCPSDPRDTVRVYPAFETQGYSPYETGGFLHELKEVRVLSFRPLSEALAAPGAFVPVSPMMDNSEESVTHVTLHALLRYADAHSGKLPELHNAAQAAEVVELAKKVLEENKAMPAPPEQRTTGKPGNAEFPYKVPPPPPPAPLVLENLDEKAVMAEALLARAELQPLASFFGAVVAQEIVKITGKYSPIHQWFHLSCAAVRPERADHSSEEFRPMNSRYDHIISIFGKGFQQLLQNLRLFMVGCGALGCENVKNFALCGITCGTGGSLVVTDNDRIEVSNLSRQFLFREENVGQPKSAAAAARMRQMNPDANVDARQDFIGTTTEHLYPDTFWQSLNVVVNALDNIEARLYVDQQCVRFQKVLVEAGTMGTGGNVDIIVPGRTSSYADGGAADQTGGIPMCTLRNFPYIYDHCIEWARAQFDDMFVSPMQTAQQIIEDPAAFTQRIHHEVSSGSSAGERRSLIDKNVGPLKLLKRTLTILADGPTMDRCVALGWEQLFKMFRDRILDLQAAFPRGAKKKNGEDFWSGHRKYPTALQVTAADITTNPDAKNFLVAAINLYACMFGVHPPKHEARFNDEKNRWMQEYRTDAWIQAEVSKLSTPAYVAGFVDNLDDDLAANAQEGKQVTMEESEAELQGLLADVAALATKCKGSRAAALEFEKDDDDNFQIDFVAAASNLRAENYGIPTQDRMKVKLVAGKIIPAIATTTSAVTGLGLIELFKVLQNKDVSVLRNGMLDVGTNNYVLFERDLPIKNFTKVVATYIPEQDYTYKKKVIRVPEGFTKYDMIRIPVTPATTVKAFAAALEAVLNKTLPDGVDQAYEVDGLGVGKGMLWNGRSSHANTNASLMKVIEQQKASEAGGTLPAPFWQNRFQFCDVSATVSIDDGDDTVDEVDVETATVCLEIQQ
# [3] = biological target: AMP-activated protein kinase, AMPK (Homo sapiens) (UniProt P54646+O43741+P54619+Q9UGJ0+Q9Y478+Q13131+Q9UGI9); assay: AMP-dependent Kinase enzyme assay. An in vitro enzyme assay that detects ADP turnover that is directly proportional to AMPK activity. This uses naive AMPK that is activated during the assay with MK-8722; format: functional; conditions: 30 µM
# [4] = biological target: Sialic acid-binding Ig-like lectin 9 (Homo sapiens) (UniProt Q9Y336); assay: Hs-Siglec9 ALPHAscreen SOP 20170721; conditions: 10 µM
# [5] = test system: Trypanosoma cruzi; assay: Trypanosoma cruzi phosphomannomutase and mannose-1-phosphate guanylyltransferase assay; format: functional; conditions: 10 µM
# [6] = biological target: T2, Arginase-2, mitochondrial (Homo sapiens) (UniProt P78540); assay: in vitro enzyme assay to detect the production of urea directly proportional to the activity of Arginase II; format: functional; conditions: 33.3 µM; also: in the data most compounds retested in dose-response had high values
# T2 sequence (whole entry): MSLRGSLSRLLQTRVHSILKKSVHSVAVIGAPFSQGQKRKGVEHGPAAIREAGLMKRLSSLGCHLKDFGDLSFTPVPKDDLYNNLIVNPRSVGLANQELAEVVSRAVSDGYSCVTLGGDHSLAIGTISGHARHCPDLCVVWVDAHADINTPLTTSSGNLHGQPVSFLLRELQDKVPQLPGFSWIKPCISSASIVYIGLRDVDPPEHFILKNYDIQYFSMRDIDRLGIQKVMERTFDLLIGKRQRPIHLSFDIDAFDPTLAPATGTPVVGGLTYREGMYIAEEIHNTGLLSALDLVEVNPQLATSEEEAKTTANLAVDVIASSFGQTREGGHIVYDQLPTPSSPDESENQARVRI
# [7] = biological target: T3, Proteasome subunit beta (Trypanosoma cruzi) (UniProt O96673); assay: Trypanosoma cruzi proteasome chymotrypsin-like activity (TcProtChymo) assay.; also: in the data most compounds retested in dose-response had high values; format: functional; conditions: 9.37 µM
# T3 sequence (whole entry): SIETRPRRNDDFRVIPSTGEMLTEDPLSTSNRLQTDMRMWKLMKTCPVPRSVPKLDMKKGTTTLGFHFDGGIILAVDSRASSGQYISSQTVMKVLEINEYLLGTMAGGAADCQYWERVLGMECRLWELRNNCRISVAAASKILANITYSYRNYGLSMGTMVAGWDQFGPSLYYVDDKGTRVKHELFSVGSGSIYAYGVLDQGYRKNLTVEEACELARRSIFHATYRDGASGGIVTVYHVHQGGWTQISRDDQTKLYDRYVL
# [8] = species: Homo sapiens; assay: To identify inhibition of the IFN signalling (Jak-Stat) pathway via expression of an eGFP reporter gene under the control of an IFN-stimulated response element (ISRE) containing MxA promoter.; format: functional; conditions: 30 µM
# [9] = biological target: T4, Tyrosyl-tRNA synthetase, putative (Trypanosoma cruzi (strain CL Brener)) (UniProt Q4DSP6); assay: Trypanosoma cruzi tyrosyl tRNA synthetase (TcYRS) _High Tyrosine SOP; format: functional; conditions: 30 µM; also: in the data most compounds retested in dose-response had high values
# T4 sequence (whole entry): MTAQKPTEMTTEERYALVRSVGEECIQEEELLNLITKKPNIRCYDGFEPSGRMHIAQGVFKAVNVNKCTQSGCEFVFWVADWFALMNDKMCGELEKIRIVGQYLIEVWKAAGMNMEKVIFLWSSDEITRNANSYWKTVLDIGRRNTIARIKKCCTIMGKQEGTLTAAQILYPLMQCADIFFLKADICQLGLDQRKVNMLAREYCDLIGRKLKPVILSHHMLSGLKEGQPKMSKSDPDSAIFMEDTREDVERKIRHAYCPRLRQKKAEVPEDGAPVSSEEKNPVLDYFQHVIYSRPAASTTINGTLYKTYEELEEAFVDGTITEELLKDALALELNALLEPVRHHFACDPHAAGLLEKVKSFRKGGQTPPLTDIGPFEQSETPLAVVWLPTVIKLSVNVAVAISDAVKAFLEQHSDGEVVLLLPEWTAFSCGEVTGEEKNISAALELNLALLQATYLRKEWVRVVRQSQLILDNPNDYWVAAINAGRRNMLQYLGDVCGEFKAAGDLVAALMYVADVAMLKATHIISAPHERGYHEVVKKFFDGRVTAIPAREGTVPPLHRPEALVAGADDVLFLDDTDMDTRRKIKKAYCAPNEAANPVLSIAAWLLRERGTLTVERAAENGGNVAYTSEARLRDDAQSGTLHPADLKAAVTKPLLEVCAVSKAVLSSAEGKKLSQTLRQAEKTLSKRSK
# [10] = biological target: T4, Tyrosyl-tRNA synthetase, putative (Trypanosoma cruzi (strain CL Brener)); assay: Trypanosoma cruzi tyrosyl tRNA synthetase (TcYRS) SOP; format: functional; conditions: 30 µM
# [11] = biological target: Chromo domain-containing protein 1 (Saccharomyces cerevisiae (strain ATCC 204508 / S288c) (Baker's yeast)) (UniProt P32657); assay: ScCHD-1 Enzyme Inhibition Assay; format: functional; conditions: 30 µM; also: in the data most compounds retested in dose-response had high values
# Chromo domain-containing protein 1 (Saccharomyces cerevisiae (strain ATCC 204508 / S288c) (Baker's yeast)), sequence (P32657 whole entry, the tested form may be a part): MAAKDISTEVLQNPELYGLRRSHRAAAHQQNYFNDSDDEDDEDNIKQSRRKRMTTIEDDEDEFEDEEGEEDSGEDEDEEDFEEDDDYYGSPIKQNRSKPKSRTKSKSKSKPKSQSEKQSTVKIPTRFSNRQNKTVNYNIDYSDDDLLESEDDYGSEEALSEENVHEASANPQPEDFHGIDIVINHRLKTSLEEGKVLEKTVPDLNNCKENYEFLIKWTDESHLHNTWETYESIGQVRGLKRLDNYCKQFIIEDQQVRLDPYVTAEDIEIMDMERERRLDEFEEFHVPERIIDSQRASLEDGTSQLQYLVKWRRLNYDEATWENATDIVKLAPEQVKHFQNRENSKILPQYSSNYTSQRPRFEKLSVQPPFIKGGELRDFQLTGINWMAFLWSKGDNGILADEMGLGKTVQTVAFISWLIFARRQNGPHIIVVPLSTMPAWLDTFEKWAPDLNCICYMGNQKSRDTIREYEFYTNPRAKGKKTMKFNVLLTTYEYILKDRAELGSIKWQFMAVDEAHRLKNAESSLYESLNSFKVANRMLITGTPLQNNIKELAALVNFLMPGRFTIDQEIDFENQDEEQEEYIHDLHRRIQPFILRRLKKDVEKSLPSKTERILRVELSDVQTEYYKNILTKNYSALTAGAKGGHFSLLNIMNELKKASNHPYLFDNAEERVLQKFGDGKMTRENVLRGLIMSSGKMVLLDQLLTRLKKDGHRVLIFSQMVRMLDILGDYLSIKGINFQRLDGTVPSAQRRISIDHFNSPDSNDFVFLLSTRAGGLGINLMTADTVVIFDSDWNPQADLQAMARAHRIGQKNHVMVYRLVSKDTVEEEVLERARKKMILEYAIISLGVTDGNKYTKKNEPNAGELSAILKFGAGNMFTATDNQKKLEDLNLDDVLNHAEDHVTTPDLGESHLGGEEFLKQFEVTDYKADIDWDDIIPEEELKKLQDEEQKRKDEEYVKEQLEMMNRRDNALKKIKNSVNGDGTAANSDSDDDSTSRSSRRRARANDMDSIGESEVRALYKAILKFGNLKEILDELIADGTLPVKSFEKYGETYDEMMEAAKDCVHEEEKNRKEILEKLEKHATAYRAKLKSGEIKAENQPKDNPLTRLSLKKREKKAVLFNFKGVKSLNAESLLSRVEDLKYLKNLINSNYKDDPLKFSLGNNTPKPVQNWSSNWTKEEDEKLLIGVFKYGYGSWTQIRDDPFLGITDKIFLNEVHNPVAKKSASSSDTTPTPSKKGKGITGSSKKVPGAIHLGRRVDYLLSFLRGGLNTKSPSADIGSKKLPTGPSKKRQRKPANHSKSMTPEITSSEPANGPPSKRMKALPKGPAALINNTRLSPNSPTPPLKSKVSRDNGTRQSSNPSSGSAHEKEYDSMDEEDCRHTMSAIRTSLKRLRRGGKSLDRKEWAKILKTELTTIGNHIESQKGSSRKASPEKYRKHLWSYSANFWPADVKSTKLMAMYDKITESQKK
# Protein translocase subunit SecA (Escherichia coli (strain K12)), sequence (P10408 whole entry): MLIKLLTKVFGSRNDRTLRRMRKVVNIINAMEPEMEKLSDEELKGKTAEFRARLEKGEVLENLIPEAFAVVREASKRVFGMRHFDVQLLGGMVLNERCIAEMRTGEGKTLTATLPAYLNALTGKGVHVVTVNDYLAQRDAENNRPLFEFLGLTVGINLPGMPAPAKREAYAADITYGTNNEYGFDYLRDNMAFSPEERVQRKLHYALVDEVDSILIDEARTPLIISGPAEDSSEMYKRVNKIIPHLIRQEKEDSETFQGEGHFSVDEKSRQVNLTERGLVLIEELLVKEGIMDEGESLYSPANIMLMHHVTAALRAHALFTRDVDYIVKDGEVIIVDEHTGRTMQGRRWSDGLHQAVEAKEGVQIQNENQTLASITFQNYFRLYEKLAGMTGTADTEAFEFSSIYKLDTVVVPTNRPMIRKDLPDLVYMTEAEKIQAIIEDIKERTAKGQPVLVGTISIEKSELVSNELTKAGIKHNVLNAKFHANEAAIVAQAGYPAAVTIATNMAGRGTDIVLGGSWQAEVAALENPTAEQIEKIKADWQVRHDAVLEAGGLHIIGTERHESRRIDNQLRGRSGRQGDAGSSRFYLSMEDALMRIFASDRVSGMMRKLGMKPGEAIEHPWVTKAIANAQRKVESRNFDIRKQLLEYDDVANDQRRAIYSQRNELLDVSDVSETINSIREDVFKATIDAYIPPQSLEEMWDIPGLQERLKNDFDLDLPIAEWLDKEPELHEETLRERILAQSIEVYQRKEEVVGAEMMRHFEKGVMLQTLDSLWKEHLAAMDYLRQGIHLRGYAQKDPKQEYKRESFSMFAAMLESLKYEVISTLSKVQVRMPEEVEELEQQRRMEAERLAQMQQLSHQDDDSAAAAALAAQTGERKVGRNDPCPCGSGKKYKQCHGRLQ
# Sialic acid-binding Ig-like lectin 9 (Homo sapiens), sequence (Q9Y336 whole entry): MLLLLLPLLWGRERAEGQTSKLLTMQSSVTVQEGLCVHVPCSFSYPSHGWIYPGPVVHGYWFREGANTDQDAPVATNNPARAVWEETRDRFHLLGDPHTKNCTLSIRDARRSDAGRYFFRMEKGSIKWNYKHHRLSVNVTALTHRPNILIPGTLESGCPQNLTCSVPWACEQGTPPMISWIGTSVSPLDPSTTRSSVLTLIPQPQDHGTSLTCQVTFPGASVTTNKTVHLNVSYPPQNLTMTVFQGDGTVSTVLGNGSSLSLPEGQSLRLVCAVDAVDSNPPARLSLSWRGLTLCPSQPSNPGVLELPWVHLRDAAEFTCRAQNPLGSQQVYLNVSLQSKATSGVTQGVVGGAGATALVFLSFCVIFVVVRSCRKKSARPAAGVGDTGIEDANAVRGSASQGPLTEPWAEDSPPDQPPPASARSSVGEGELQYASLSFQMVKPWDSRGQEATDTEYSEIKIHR
SMILES,Percent Effect [1],Percent Effect [2],Percent Effect [3],Percent Effect [4],Percent Effect [5],Percent Effect [6],Percent Effect [7],Percent Effect [8],Percent Effect [9],Percent Effect [10],Percent Effect [11]
O=C(CCc1ccccn1)N1CCN(C(=O)CC2CCCCC2)CC1,-6.55%,15.6%,-6.12%,-12.3%,4.41%,-5.68%,10.9%,4.51%,5.71%,18.8%,-18.5%
CC(=O)NCCNC(=O)c1sc(-c2ccc(Cl)s2)nc1C,-6.51%,10.8%,5.52%,-4.05%,-5.29%,1.29%,4.67%,11.1%,0.99%,-79.3%,-0.599%
Cc1ncc2c(n1)CN(CC(=O)Nc1ccncc1)CC2,-2.13%,15.8%,-33.9%,3.22%,4.01%,-1.44%,6.85%,17.2%,15.3%,23.5%,-7.12%
CC(=O)N1CC(=O)N(c2ccccc2)CC12CCN(Cc1nccs1)C2 (configuration not stated),3.29%,10.7%,3.41%,-1.44%,-5.02%,-54.3%,7.69%,-3.63%,7.29%,30%,-7.28%
Cc1cc(NS(=O)(=O)c2ccccc2F)ccc1-n1cccc1C(=O)O,-2.35%,2.63%,6.59%,4.36%,-1.27%,-7.1%,24.1%,-10.4%,-4.25%,0%,-2.97%
COc1ccccc1OCC(=O)Nc1ncccc1Cl,-3.19%,15.3%,-6.62%,22.9%,2.62%,-2.65%,4.39%,-9.45%,3.16%,10.3%,-3.43%
CC(C)COCC(NC(=O)c1ccccn1)c1ccco1 (configuration not stated),-2.06%,13.5%,-1.56%,0.407%,4.62%,-8.02%,5.04%,5.29%,9.36%,16.1%,-8.79%
CC(C)CN1CCC2(C=C(C(=O)N3CCCC3)c3ccccc32)CC1,-2.44%,0%,-1.76%,3.68%,-6.76%,-56.8%,7.35%,1.33%,5.21%,10%,-7.39%
CCOC(=O)N1CCN(C(=O)CCn2ccc3c(OC)cccc32)CC1,-0.914%,0%,-4.91%,2.66%,-6.91%,-10.7%,15.8%,35%,2.13%,-2.6%,-1.25%
Cc1cc(C)n(Cc2ccc(C(=O)NCCN3CCOCC3)cc2)n1,-1.98%,4.17%,-0.277%,-1.95%,6.32%,-0.442%,19.6%,5.69%,7.37%,7.69%,-6.36%
Cc1cccnc1NC(=O)C(C)Cn1nc(C(F)(F)F)cc1C (configuration not stated),-1.64%,-4%,2.53%,4.76%,-3.73%,-1.94%,11.8%,-10.4%,3.17%,2.56%,-1.89%
CN1CCN(C2CCN(CC(=O)NCC(F)(F)F)CC2)C1=O,-6.45%,15.2%,-9.09%,10.9%,7.46%,-3.8%,5.32%,-11.8%,3.45%,13.9%,-3.32%
CC(C)C(=O)N1CCCC(c2cc(C(F)F)n3ncnc3n2)C1 (configuration not stated),-6.98%,4.05%,6.16%,-5.54%,-4.94%,-6.73%,4.21%,18%,-3.23%,1.3%,-0.33%
Cc1cc(C)n(CC2CN(Cc3cscn3)CCO2)n1 (configuration not stated),-2.86%,23.7%,-2.52%,-2.39%,2.63%,-0.383%,27.2%,-6.47%,7.35%,21.9%,-11.6%
CC(Cn1cccn1)NC(=O)NCc1ccc(S(N)(=O)=O)cc1 (configuration not stated),-1.8%,15.6%,6.57%,-7.88%,-1.27%,-1.05%,13.7%,6%,9.52%,23.5%,-18.9%
Cc1ccc(-c2nc(CN3CCN(S(=O)(=O)N(C)C)CC3)cs2)o1,1.85%,3.8%,3.49%,-3.53%,-3.79%,1.94%,20.9%,43.8%,8.33%,12.7%,-19.4%
CCc1nc(CCNC(=O)C2CCOC2)sc1C (configuration not stated),-4.95%,8.11%,-4.04%,10.6%,1.76%,3.75%,5.5%,9.42%,6.93%,8.54%,-0.947%
Cc1ncsc1C(=O)NC1CCN(CC(=O)N(C)c2ccccc2)CC1,-6.03%,18.4%,-4.03%,6.55%,-0.654%,-0.719%,3.3%,1.23%,10.3%,18.5%,2.33%
Cc1nc(C2CCCCN2C(=O)c2ccccc2)ncc1C(=O)N(C)C (configuration not stated),0.833%,-5.33%,7.56%,0.633%,-1.97%,4.89%,0.0881%,10.8%,1.06%,1.28%,0.34%
O=C(NCC(O)c1cccs1)c1cccc(Cl)c1 (configuration not stated),-0.149%,13.7%,3.83%,0.22%,3.72%,7.27%,25.6%,13.3%,6.45%,17.5%,-6.71%
O=C(NCC1CCOC1)N1CCN(Cc2ccc3c(c2)CCO3)CC1 (configuration not stated),-2.3%,15.8%,-4.31%,-5.79%,2.33%,-5.4%,4.99%,-17.4%,9.36%,23.5%,-7.08%
O=C(NCC1CC1)C1CN(C(=O)c2ccncc2)CC12CCOCC2 (configuration not stated),1.79%,15.6%,-0.39%,-4.66%,0.296%,4.52%,17.6%,28.1%,2.12%,19.2%,-10.9%
